Source: PubChem (Broad Institute)
An excerpt weighted towards active compounds, which were near 6.7% of everything screened.
Pf Dd2 growth: blocks growth of Plasmodium falciparum Dd2 parasites; P. falciparum Dd2 growth, SYBR Green, 72 h; hits give low values; activity change, % at 10 µM; actives 2.3% (n = 94,000); in the data active means activity change below about -80%; inconclusive means no clear call, values can overlap the other calls
T cruzi growth-1: blocks T. cruzi growth in NIH3T3 culture; T. cruzi beta-gal in NIH3T3, GalScreen luminescence, 90 h; inhibition, % at 8.34 µM; actives 5.9% (n = 77,000); AID 624255;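 active means mean inhibition above about 93%, with at least 55% of replicates each passing it, limit read from the data, passing the limit was not always enough; inconclusive means only one of those two conditions holds; inactive means neither condition holds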
C diff growth: C. difficile growth inhibition; Clostridium difficile clinical isolate growth, OD600, 24 h; hits give low values; growth activity, negative = inhibition, % at 16 µg/mL (by protocol); actives 0.25% (n = 86,000); AID 1259249;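 active means mean growth activity at or below -80% and every replicate also at or below -80%; inconclusive means mean at or below -80% but some replicate above -80%; inactive means mean growth activity above -80%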;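 further: 0% = DMSO wells and -100% = levofloxacin 16 µg/mL wells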
T cruzi growth-2: blocks T. cruzi growth in NIH3T3 host cells | shares compounds with T cruzi growth-1 | T. cruzi beta-gal in NIH3T3, GalScreen luminescence, 90 h | inhibition, % at 8.35 µM | actives 72% (n = 5,600) | AID 651739;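 active means mean replicate inhibition above about 95% and at least 55% of replicates individually reaching it, limit read from the data; inconclusive means only one of the two criteria is met; inactive means neither criterion is met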
T cruzi growth-3: inhibitors of T. cruzi proliferation | shares compounds with T cruzi growth-1 | T. cruzi beta-gal in NIH3T3, GalScreen luminescence, 90 h | inhibition, % at 2.09 µM | actives 21% (n = 5,600);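 active means mean inhibition above about 95%, with at least 55% of replicates also reaching it, limit read from the data; inconclusive means meets just one of the two conditions; inactive means meets neither condition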;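 further: plate controls were neutral control median for no effect and positive control median for full effect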
3T3 cytotox: cytotoxicity in mouse NIH/3T3 fibroblasts. AID 651742. actives 14% (n = 5,600). shares compounds with T cruzi growth-1. NIH/3T3 viability, CellTiter-Glo ATP luminescence, 90 h. cytotoxicity (signal decrease), % at 8.35 µM;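 active means mean signal decrease across replicates above about 35% based on untreated-well scatter, with enough replicates individually passing, limit read from the data; inconclusive means no rule stated though some were filed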;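 further: 0% = median of neutral control wells and 100% = median of positive control wells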
3T3 cytotox 2: kills mouse NIH/3T3 fibroblasts | actives 56% (n = 5,600) | NIH/3T3 viability, CellTiter-Glo ATP luminescence, 90 h | shares compounds with T cruzi growth-1 | inhibition, % at 24.9 µM;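 active means mean loss of cell viability signal at or above a set limit, and enough replicates individually reaching it; inconclusive means meets only the mean limit or only the replicate share; inactive means meets neither condition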;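 further: 0% = median of neutral control wells and 100% = median of positive control wells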
* hit, by the source's call; ? = inconclusive; nt = no result given.

SMILES | Pf Dd2 growth | T cruzi growth-1 | C diff growth | T cruzi growth-2 | T cruzi growth-3 | 3T3 cytotox | 3T3 cytotox 2
CO[C@H]1CN(C)C(=O)c2ccc(NC(=O)Nc3ccccc3F)cc2OC[C@H](C)N(C(C)=O)C[C@H]1C | -16 | 9 | nt | nt | nt | nt | nt
O=C(C[C@H]1C[C@H]2c3cc(NC(=O)NC4CCCC4)ccc3O[C@H]2[C@H](CO)O1)NCc1ccccc1F | -3 | 20 | -5 | nt | nt | nt | nt
CCCNC(=O)Nc1ccc2c(c1)C(=O)N(C)C[C@@H](OC)[C@H](C)CN(S(C)(=O)=O)[C@H](C)CO2 | 18 | nt | 2 | nt | nt | nt | nt
O=C(CN1CCOCC1)N1CC[C@@H]2[C@H]1c1cc(-c3ccccc3)ccc1N[C@@H]2CO | 7 | ? | -11 | 98* | 14 | -17 | 5
CC(C)NC(=O)N(C)C[C@@H]1Oc2cc(-c3cncnc3)ccc2S(=O)(=O)N([C@@H](C)CO)C[C@@H]1C | -29 | -3 | 2 | nt | nt | nt | nt
CCC(=O)Nc1ccc2c(c1)C(=O)N(C)C[C@H](OC)[C@@H](C)CN(C(=O)CC1CC1)[C@@H](C)CO2 | 44 | 4 | nt | nt | nt | nt | nt
N#C[C@@H]1[C@H](c2ccc(-c3ccccc3)cc2)[C@H](CO)N1C(=O)Cc1ccccc1 | -10 | ? | 11 | 103* | 56 | -1 | 12
O=C(C[C@H]1CC[C@@H]2[C@H](COC[C@H](O)CN2CCC(F)(F)F)O1)NCc1ccc(Oc2ccccc2)cc1 | nt | -2 | -4 | nt | nt | nt | nt
CC(=O)N1CCCCN2[C@H](CO)[C@@H](c3ccc(C#Cc4ccccc4F)cc3)[C@H]2C1 | -24 | 103* | -6 | 75 | 44 | 46* | 104*
C[C@@H]1CN([C@@H](C)CO)C(=O)c2cccc(NS(C)(=O)=O)c2O[C@H]1CN(C)C(=O)NC1CCCCC1 | 6 | nt | -2 | nt | nt | nt | nt
C[C@@H]1CCCCO[C@@H](CN(C)CC2CCCCC2)[C@H](C)CN([C@@H](C)CO)C(=O)c2cc(NC(=O)CCC(F)(F)F)ccc2O1 | -11 | ? | 18 | ? | 20 | 9 | 18
Cc1noc(C)c1NC(=O)N1C[C@@H](O)COC[C@H]2O[C@@H](CC(=O)NCC3CC3)CC[C@@H]21 | nt | ? | -1 | -14 | 11 | -19 | -16
CC(C)CC#Cc1cnc2c(c1)C(=O)N([C@@H](C)CO)C[C@@H](C)[C@@H](CN(C)C(=O)Nc1cc(F)ccc1F)O2 | -57 | ? | 3 | 104* | 42 | 36* | 74*
N#C[C@H]1[C@@H](c2ccc(-c3ccccc3)cc2)[C@H](CO)N1C(=O)Cc1ccccc1 | -15 | 104* | 12 | 110* | 56 | 31 | 31*
O=C(C[C@@H]1C[C@H]2c3cc(NS(=O)(=O)c4ccccc4)ccc3O[C@H]2[C@H](CO)O1)N1CCCCC1 | -42 | 104* | -2 | 59 | 36 | 24 | 40*
COc1ccc2c3c([nH]c2c1)[C@@H](CO)N(C(=O)Nc1ccc(F)cc1)CC31CN(C(=O)Cc2ccccc2)C1 | -10 | nt | 2 | nt | nt | nt | nt
CC(C)NC(=O)Nc1ccc2c(c1)C(=O)N([C@@H](C)CO)C[C@@H](C)[C@@H](CN(C)Cc1ccc(-c3ccccc3)cc1)O2 | 10 | -20 | 40 | nt | nt | nt | nt
C[C@@H]1CN([C@@H](C)CO)C(=O)c2cc(NC(=O)Nc3ccc4c(c3)OCO4)ccc2O[C@@H](C)CCCCO[C@@H]1CN(C)CC1CCCCC1 | -79 | -43 | 2 | nt | nt | nt | nt
C[C@@H]1CN([C@H](C)CO)C(=O)c2c(c3ccccc3n2C)-c2ccccc2CO[C@@H]1CN(C)Cc1ccc2c(c1)OCO2 | -59 | nt | 30 | nt | nt | nt | nt
C[C@H](CO)N1C[C@H](C)[C@@H](CN(C)S(=O)(=O)c2ccc(Cl)cc2)OCc2cnnn2CCCC1=O | 1 | 7 | 2 | nt | nt | nt | nt
